# From PubChem
# Hits are enriched below; roughly 3.4% of the tested compounds scored in any of these assays.
# MITF inh: human MITF inhibition, primary screen; AlphaScreen MITF homodimerization, bead proximity signal; actives 0.91% (n = 650,000); AID 1259374; inhibition, % at 2.6 µM; in the data active = inhibition above about 50%;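 also: 0% = vehicle wells with protein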
# TEAD-YAP inh: TEAD-YAP interaction inhibition. HEK-TIYL cells, TEAD-Gal4/YAP UAS-luciferase luminescence. inhibition, % at 9.12 µM. actives 1.4% (n = 640,000); in the data active = inhibition above about 32%;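 also: 0% = median of test compound wells and 100% = reference inhibitor wells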
# FBW7 activator: activators of human E3 ligase FBW7 | Q969H0 | AlphaScreen FBW7–phospho-cyclin E peptide binding, activator screen | normalized activity (activation), % at 26.1 µM | actives 0.13% (n = 650,000) | AID 1259310; in the data active = normalized activity above about 1.9%;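 also: purified mutant Fbw7 with reduced substrate affinity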
# GPR151 ag: human GPR151 activation; Q8TDV0; PathHunter beta-arrestin GPR151 cells, luminescence; activation, % at 11.2 µM; actives 1% (n = 650,000); in the data active = activation above about 4.9%;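 also: 0% = median of compound wells and 100% = cells with positive control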
# Target sequence (Q8TDV0 whole entry, looked up): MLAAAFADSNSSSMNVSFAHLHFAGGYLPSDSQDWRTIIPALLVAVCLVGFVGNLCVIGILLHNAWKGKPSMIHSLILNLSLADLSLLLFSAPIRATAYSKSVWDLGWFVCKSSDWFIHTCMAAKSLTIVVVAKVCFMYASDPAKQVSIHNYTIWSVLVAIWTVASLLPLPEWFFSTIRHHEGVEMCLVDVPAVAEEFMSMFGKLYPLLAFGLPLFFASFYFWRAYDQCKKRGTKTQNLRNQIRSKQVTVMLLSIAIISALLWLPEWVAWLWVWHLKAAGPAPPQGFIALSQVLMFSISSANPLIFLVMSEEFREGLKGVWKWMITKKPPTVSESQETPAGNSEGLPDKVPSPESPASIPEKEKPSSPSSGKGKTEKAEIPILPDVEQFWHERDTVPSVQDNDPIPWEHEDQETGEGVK
# GPR151 confirm: human GPR151 activation, confirmation screen; shares compounds with GPR151 ag; GPR151 PathHunter beta-arrestin cells, luminescence, 90 min; % of EA-reagent control over plate median; activation, % at 11.2 µM; 6,700 tested, under 10 active; AID 1508609;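 active = mean percent activation across replicates above the confirmation screen cutoff of 4.91%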
# GPR119 ag: counter-screen for GPR151 activators: effect on human GPR119; AID 1508611; actives 0.3% (n = 6,700); GPR119 PathHunter beta-arrestin cells, luminescence, 90 min; 0 = compound-well median, 100 = enzyme-acceptor control; activation, % at 11.2 µM; shares compounds with GPR151 ag;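 active = mean percent activation in the counterscreen above 29.09%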;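 also: counterscreen on off-target GPR119 to flag nonselective hits from the GPR151 activator screen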
# * hit, by the source's call; . = not tested or not shown; ! = a repeat was not active.
SMILES,MITF inh,TEAD-YAP inh,FBW7 activator,GPR151 ag,GPR151 confirm,GPR119 ag
COc1ccc2c(c1)OC[C@@H](Cc1ccc(OC)c(OC)c1)[C@@H]2O,-13.2,-3.4,-0.1,5.0*!,0.4,-0.6
O=C(CSc1nccn1Cc1ccc(F)cc1)Nc1nccs1,-7.3,-15.8,-0.1,7.0*,0.1,-2.3
O=C(NCCCO)/C(=C/c1ccccc1F)NC(=O)c1ccccc1,-2.1,5.1,0.0,5.0*,0.1,6.1
N#Cc1cccc(NC(=O)CSc2nc3ccccc3s2)c1,10.2,-4.7,-0.1,-1.6,.,.
CCCS(=O)(=O)N1CC(=O)N(c2ccccc2OC)C(C)(C(=O)NC2CCCC2)C1 (stereo not given),4.4,-2.4,0.2,6.0*,0.1,-11.3
COc1ccc(CN2CCN(C/C=C/c3ccccc3)CC2)cc1,46.8,-3.1,-0.1,-0.4,.,.
CCc1c(C)sc(NC(=S)NCc2ccc(S(N)(=O)=O)cc2)c1C(=O)OC,12.0,-5.5,0.0,6.3*,-1.0,-12.1
Cc1ccc(NC(=O)CC(C)(C)C)cc1Cl,-2.2,-5.8,0.1,5.2*,-0.3,5.1
c1ccc(CSc2nnc(SCc3ccccn3)s2)nc1,2.3,-62.1,0.1,-0.2,.,.
Cc1csc2ncc(C(=O)NCCCO)c(=O)n12,-5.8,10.9,-0.2,-1.4,.,.
CC(=O)N/C(=C\c1ccccc1)C(=O)NC(C)(C)C,-4.2,4.3,0.2,5.6*,-0.3,-9.7
COc1ccc(C2CC(c3c(-c4ccccc4)c4cc(Br)ccc4[nH]c3=O)=NO2)cc1 (stereo not given),-11.1,1.4,0.1,8.4*,0.3,-7.2
COc1ccc(NC(=O)c2cc3ccc(OC)cc3oc2=Nc2ccc(C(=O)O)cc2)c(OC)c1,-9.1,16.0,0.0,11.1*,0.2,14.6
COCCNc1nc(-c2ccc(SC)cc2)ccc1C(=O)Nc1cccc(OC)c1,7.4,-1.2,0.0,2.7,.,.
CNCC#CCOc1ccc(OC)cc1,40.7,-4.8,0.6,1.0,.,.
CC1(C)c2ccccc2N(CC(=O)NCc2ccccc2)C12C=Cc1cc([N+](=O)[O-])ccc1O2 (stereo not given),3.1,3.3,-0.3,0.0,.,.
COc1cc(=O)n2c(c1C(=O)NCc1ccsc1)CCN(C(=O)c1nonc1C)CC2,-5.1,-4.9,0.1,10.3*,0.2,11.5
COc1ccccc1/C=C/C(=O)OCC(=O)NC(=O)NC12CC3CC(CC(C3)C1)C2,16.4,0.8,0.1,5.5*,0.9,4.0
CCCCOC(=O)Nc1ccc(S(=O)(=O)Nc2cccc([N+](=O)[O-])c2)cc1,-0.6,-5.7,-0.1,5.3*,-0.3,-2.3
CCS(=O)(=O)N1CCN=C1SCc1ccccc1,-6.7,4.6,-0.4,5.6*,1.2,10.1
CC(C)(C)c1cc(N2C(=O)C(=O)/C(=C(/O)c3ccc(Br)cc3)C2c2ccccc2)no1 (stereo not given),-8.4,2.9,-0.1,1.2,.,.
COc1ccc(C2CC(C(F)(F)F)n3nc(C(=O)Nc4cccc(C(F)(F)F)c4)cc3N2)cc1 (stereo not given),-5.9,0.2,-0.1,0.1,.,.
NC(=O)C1CCN(C(=O)c2ncoc2-c2ccccc2C(F)(F)F)CC1,21.4,5.9,1.1,1.6,.,.
O=C(CCc1nnc(CCc2c[nH]c3ccccc23)o1)N1CCCCCCC1,-0.3,-4.0,0.2,6.6*,0.2,0.1
Cc1[nH]n(-c2ccccc2)c(=O)c1C(c1cccc(Br)c1)c1c(C)[nH]n(-c2ccccc2)c1=O,0.5,0.7,-0.7,-1.1,.,.
SMILES,MITF inh,TEAD-YAP inh,FBW7 activator,GPR151 ag,GPR151 confirm,GPR119 ag
COc1ccc(S(=O)(=O)Nc2cccnc2)cc1I,-5.4,-3.9,0.1,5.1*,0.4,-1.4
COc1ccc(-c2cccc3c2OC(CNC(=O)C2Cc4ccccc4CN2C)C3)nn1 (stereo not given),10.7,7.2,0.1,0.4,.,.
CC(C)n1c(C(F)(F)F)nc2ccccc21,9.7,5.7,0.1,5.2*,2.2,8.7
COc1ccc2cc(/C=N/Nc3ccccn3)c(Cl)nc2c1,2.6,-3.2,0.5,12.5*,-0.4,-4.5
CC(C)(C)C(=O)Oc1ccc2c(c1)O/C(=C\c1ccncc1)C2=O,6.0,3.9,0.1,-0.3,.,.
NC(=O)c1ccc(-c2nc3ccc(C(=O)NCCOc4ccccc4)cc3s2)cc1,-1.6,-32.8,0.1,5.7*,-0.2,-2.8
O=C(Nc1ccccc1Cl)c1ccccc1[N+](=O)[O-],-8.3,1.5,0.1,0.2,.,.
